TROY NFkB inh = inhibitors of TROY-driven NF-kB signaling, primary screen, Q293 LMP1-TROYcd cells, NF-kB luciferase, uHTS. Q293 LMP1-TROYcd NF-kB luciferase reporter, 4 h. inhibition, % at 10 µM. 360,000 tested, 0.98% active;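 active means compounds whose plate-normalised and pattern-corrected inhibition of the luciferase reporter signal at the single screening dose is 50% or more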
EBV LMP1 NFkB = EBV LMP1-driven NF-kappaB luciferase reporter inhibitors, primary screen, cell-based, luminescence, single point. inhibition, % at 12.5 µM. LMP1-induced NF-kappaB luciferase reporter cells. 350,000 tested, 0.69% active. AID 504558, 2011; in the data active means inhibition above about 41%;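 further: 0% = neutral control wells and 100% = reference inhibitor control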
TWEAK-Fn14 inh = inhibitors of TWEAK-Fn14 signaling, primary screen, luciferase reporter cells, uHTS. TWEAK-stimulated Fn14 reporter cells, luciferase luminescence, 8 h. inhibition, % at 10 µM. 360,000 tested, 2% active; in the data active means inhibition above about 50%
PAX8 inh HTS = inhibitors of PAX8-driven TPO luciferase reporter, primary screen, RMG-I cells, single concentration. SteadyGlo, 24 h. inhibition, % at 12.6 µM. 360,000 tested, 1.2% active;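 active means mean replicate inhibition at least 60% with every replicate also reaching 60%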;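 further: luciferase light reporting Pax8 driven TPO promoter activity; plate controls were median of neutral control wells for no effect and mitoxantrone controls for full effect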
LGR2 inh = inhibitors of bursicon-induced LGR2 CRE-luciferase signal, primary screen, cell-based, HEK293, CRE-luciferase reporter, bursicon stimulation. Drosophila bursicon receptor LGR2 (rickets). bursicon-stimulated, 4 h. inhibition, % at 9.99 µM. 380,000 tested, 0.35% active. AID 720647, 2013;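 active means drop in luminescence signal, shown as inhibition above about 50% in the replicate tests, limit read from the data, passing the limit was not always enough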;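 further: agonist challenge used bursicon conditioned medium at about half maximal strength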
EWS-Fli block = EWS/Fli-driven NR0B1 reporter inhibitors, primary screen, A673 cells, NR0B1 luciferase, luminescence, MLPCN library | 350,000 tested, 0.67% active | viability-normalised | inhibition, % at 12.6 µM | AID 651661, 2012;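 active means mean inhibition of at least 50% after viability correction, with every replicate also passing that limit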;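 further: firefly luciferase signal divided by Alamar Blue viability fluorescence both relative to DMSO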
Starred values were filed as active, the others as inactive; . = no result given. The list is not random: actives were taken first. Their share in the collection is about 3.1%.

SMILES	TROY NFkB inh	EBV LMP1 NFkB	TWEAK-Fn14 inh	PAX8 inh HTS	LGR2 inh	EWS-Fli block
COc1ccccc1-c1cn(CC[C@H]2CC[C@H](NC(=O)C3CCC3)[C@H](CO)O2)nn1	.	.	.	-11	11	2
O=C(CC1C[C@H](C(=O)N2CCCCC2)[C@@]2(CCc3ccccc3)c3[nH]c4ccccc4c3CCN2C1=O)NCCc1ccccn1 (stereo partly specified)	7	69*	19	35	-17	12
C[C@@H]1CN([C@@H](C)CO)C(=O)Cc2cc(NC(=O)Cn3cnnn3)ccc2O[C@@H]1CN(C)S(=O)(=O)c1ccc(F)cc1	.	.	.	-18	0	-9
C[C@@H]1CCCCO[C@H](CN(C)C(=O)CCCN(C)C)[C@H](C)CN([C@H](C)CO)C(=O)c2cc(NC(=O)C3CCCCC3)ccc2O1	.	.	.	.	-17	0
CCOc1ncccc1C(=O)Nc1ccc(C)c(S(=O)(=O)N2CCCCCC2)c1	28	9	63*	25	6	22
CC(C)(C)c1ccc(C(=O)NCCC(=O)Nc2ccc3c(c2)OCCO3)cc1	65*	10	67*	-58	-7	5
COc1ccc(-c2cc(C#N)nc(Oc3ccc(Cl)cc3)n2)cc1	16	0	27	-9	9	-4
CCn1c(N)c(C(=O)NCC2CCCO2)sc1=S (stereo unspecified)	.	5	85*	.	9	.
Cc1noc(C)c1S(=O)(=O)Nc1ccc2c(c1)C(=O)N([C@@H](C)CO)C[C@H](C)[C@@H](CN(C)C(=O)Nc1ccc(F)cc1)OCCCC[C@H](C)O2	.	.	.	16	-4	1
C[C@H]1CN([C@@H](C)CO)C(=O)c2cc(NS(=O)(=O)c3cccs3)ccc2O[C@H]1CN(C)S(=O)(=O)c1ccc(F)cc1	.	.	.	.	6	-8
CC(=O)/C(N=Nc1ccc2c(c1)OCO2)=C(\C)O	-12	-22	25	-65	-59	.
CCOc1ccc(N(C(C)C(=O)N2CCCCCC2)S(C)(=O)=O)cc1 (stereo unspecified)	4	71*	-5	1	6	5
C[C@H]1CN([C@@H](C)CO)S(=O)(=O)c2ccc(C#Cc3ccccc3)cc2O[C@H]1CN(C)CC1CC1	.	.	.	.	1	25
COc1ccc(C(=O)NC2CCCCCC2)cc1S(=O)(=O)N1CCCc2ccccc21	17	-7	45	.	.	.
COc1ccc(-c2oc3ccc(N4CCOCC4)cc3c2C#CCO)cc1	54*	-2	97*	23	34	31
N#C[C@@H]1[C@@H](c2ccccc2-c2ccccc2)[C@H](CO)N1C(=O)Cc1ccncc1	.	.	.	.	17	0
C[C@@H]1CN([C@@H](C)CO)C(=O)c2cc(NC(=O)Nc3ccccc3)ccc2O[C@@H](C)CCCCO[C@H]1CN(C)Cc1ccc(Cl)c(Cl)c1	.	.	.	81*	.	-7
C[C@@H]1CN([C@H](C)CO)C(=O)c2cc(NC(=O)CCN3CCOCC3)ccc2O[C@H]1CN(C)C	.	.	.	-11	-27	-4
CN(c1ccc(OCC(=O)Nc2nc(-c3ccccc3)cs2)cc1)S(=O)(=O)c1ccc(F)cc1	18	19	55*	-15	6	.
COCC(=O)N1CC[C@@H]2[C@@H](CO)N(C)c3ccc(-c4cccc(OC)c4)cc3[C@@H]21	.	.	.	-4	-18	-3
CO[C@H]1CN(C)C(=O)c2ccc(NC(=O)Nc3cccc(F)c3)cc2OC[C@@H](C)N(C(=O)C2CC2)C[C@H]1C	.	.	.	.	6	-3
O=C(CNc1ccc2ccccc2c1)N/N=C/c1ccc(C(=O)O)cc1	19	-15	53*	13	-14	8
Cc1cccc(-c2nc(CSc3nc4c(c(=O)[nH]3)CCC4)c(C)o2)c1	51*	22	49	-11	18	16
C[C@@H]1CN([C@@H](C)CO)S(=O)(=O)c2ccc(C#CC3(O)CCCC3)cc2O[C@H]1CN(C)C(=O)Nc1ccccc1	.	.	.	.	0	19
O=C(O)C[C@@H]1CC[C@H](NC(=O)Nc2cc(F)ccc2F)[C@H](CO)O1	.	.	.	-9	3	1
SMILES	TROY NFkB inh	EBV LMP1 NFkB	TWEAK-Fn14 inh	PAX8 inh HTS	LGR2 inh	EWS-Fli block
CCN1CCN(c2cc(C)c3cc(NC(=S)N4CC(C)CC(C)C4)ccc3n2)CC1 (stereo unspecified)	54*	9	14	-8	-11	12
CCOC(=O)Nc1nc2ccc(Cn3cccc3)cc2[nH]1	-18	0	-3	.	-33	51*
C[C@@H]1CCCCO[C@H](CN(C)Cc2ccc3c(c2)OCO3)[C@H](C)CN([C@@H](C)CO)C(=O)c2cc(NC(=O)Nc3ccc(C(F)(F)F)cc3)ccc2O1	.	.	.	63*	13	75*
C[C@@H]1CCCCO[C@H](CN(C)Cc2ccc(C(F)(F)F)cc2)[C@H](C)CN([C@H](C)CO)C(=O)c2cc(NS(=O)(=O)c3ccccc3)ccc2O1	.	.	.	89*	24	11
O=C1C=CC(=O)N1CCCCCCN1C(=O)C=CC1=O	.	.	.	109*	15	.
O=C(O)c1ccc(/C=N/NC(=O)c2cc3c(ccc4ccccc43)o2)cc1	63*	-1	23	-22	-7	.
CC[n+]1ccc(/C=C2\Sc3ccccc3N2CCCS(=O)(=O)[O-])c2ccccc21	22	-5	6	13	15	-3
COc1ccc(-n2nc(C#N)c(Cl)cc2=O)cc1	61*	-8	96*	105*	105*	53*
CCNC(=O)C[C@@H]1CC[C@@H]2[C@H](COc3ccc(NC(=O)Nc4c(C)noc4C)cc3C(=O)N2C)O1	.	.	.	-5	-3	-9
COc1ccc([N+](=O)[O-])cc1NC(=S)NC(NC(=O)C(c1ccccc1)c1ccccc1)C(Cl)(Cl)Cl (stereo unspecified)	24	37	63*	.	.	.
COc1ccc2c3c([nH]c2c1)[C@H](CO)N(C(=O)c1ccc(F)cc1)CC31CCN(C)CC1	.	.	.	.	-11	24
COc1ccc2c3c(n(C)c2c1)[C@@H](CO)N(C(C)=O)CC31CN(C(=O)C2CCOCC2)C1	.	.	.	.	0	-1
COc1ccc2sc(NC(=O)c3ccco3)nc2c1	42	27	70*	.	75*	39
CCCCCC(=O)N(O)C1CC(=O)N(c2ccccc2)C1=O (stereo unspecified)	1	23	-28	.	9	.
CC(NC(=O)CSc1nnc(CC(=O)Nc2ccc(Cl)c(Cl)c2)n1C)c1ccccc1 (stereo unspecified)	-8	-3	12	5	.	.
O=C(Nc1ccc2ccccc2c1)c1ccccc1F	-17	-51	36	-37	52*	21
C[C@H](CO)N1C[C@H](C)[C@@H](CN(C)S(=O)(=O)c2ccccc2)OCCCC[C@H](C)Oc2ccc(NS(=O)(=O)c3ccc(Cl)cc3)cc2C1=O	.	.	.	86*	9	-3
COc1ccc2oc(=O)c(-c3csc(Nc4ccc(O)cc4)n3)cc2c1	19	-32	68*	26	-36	.
Cc1ccc(S(=O)(=O)Nc2ccc3c(c2)C(=O)N([C@@H](C)CO)C[C@@H](C)[C@H](CN(C)Cc2ccc4c(c2)OCO4)OCCCC[C@H](C)O3)cc1	.	.	.	36	25	22
CCCOP(=O)(OCCC)C(NC(=O)C(C)(C)C)c1ccccc1 (stereo unspecified)	9	-8	-4	1	-11	6
CCCNC(=O)N1CC2(C1)[C@@H](c1ccccc1)[C@H](CO)N2CC1CC1	.	.	.	-8	-2	-15
CN(C)c1cc(NC(=O)CNC(C)(C)C)c2ccccc2n1	-2	0	51*	7	0	1

High-throughput results from PubChem BioAssay.
